# Test results: PubChem BioAssay (NCI)
# This is part of a sample that, as a whole, favours compounds with a hit. Of some 79,000 tested, about 15% had one in any assay. A number with no mark means an inactive call. The source made the active and inactive calls. No stated cut-off is given here; in the data, active means growth inhibition above about 70%; inactive means the rest.
# Columns and labels:
# [1] = NCI Yeast Anticancer Drug Screen. Data for the rad50 strain (AID 155);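 further: 0% = growth of vehicle-only cultures of the same strain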; conditions: S. cerevisiae rad50 strain growth inhibition; at 50.0 µM; hits give high values
# How it was run: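 DNA repair mutant yeast, compound exposure, growth read-out; inhibition is taken relative to vehicle.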
# [2] = NCI Yeast Anticancer Drug Screen. Data for the mec2-1 strain (AID 157); conditions: S. cerevisiae mec2-1 strain, at 50.0 µM, hits give high values
# How it was run: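 Compounds were applied to mec2-1 yeast cells. Their growth was then compared with that of vehicle-treated cultures to give growth inhibition.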
# [3] = NCI Yeast Anticancer Drug Screen. Data for the sgs1 mgt1 strain (AID 161);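 further: 0% = growth of cultures given vehicle only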; conditions: S. cerevisiae sgs1 mgt1 strain, at 50.0 µM, hits give high values
# How it was run: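 Yeast cells carrying a defined DNA-repair defect were exposed to test compounds. Growth inhibition was measured relative to vehicle-treated controls.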
# [4] = NCI Yeast Anticancer Drug Screen. Data for the cln2 rad14 strain (AID 165);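 further: 0% = growth equal to vehicle treated cultures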; conditions: S. cerevisiae cln2 rad14 strain, at 50.0 µM, hits give high values
# How it was run: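 Strain: cln2 rad14 yeast, altered in cell cycle control and DNA damage repair. Read-out: growth inhibition vs vehicle.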
# [5] = NCI Yeast Anticancer Drug Screen. Data for the bub3 strain (AID 167); conditions: S. cerevisiae bub3 mutant strain, at 50.0 µM, hits give high values
# How it was run: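 In this screen, a yeast mutant lacking normal mitotic checkpoint function is challenged with compound. Relative growth versus vehicle gives the inhibition value.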
# [6] = NCI Yeast Anticancer Drug Screen. Data for the mlh1 rad18 strain (AID 175); conditions: S. cerevisiae mlh1 rad18 strain growth inhibition; at 50.0 µM; hits give high values
# How it was run: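 A repair-deficient yeast strain is exposed to test compound, and growth is scored relative to vehicle-treated controls.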
Structure (SMILES),growth inhibition [1],growth inhibition [2],growth inhibition [3],growth inhibition [4],growth inhibition [5],growth inhibition [6]
CNC1(C(N)=O)CCN(Cc2ccccc2)CC1,-14.7%,-10.3%,-25.8%,0.75%,-3.6%,-8.35%
O=C(COc1ccc(Cl)c(Cl)c1)NCc1cccc(Cl)c1,6.1%,-8.65%,-1.7%,-2.85%,36.4%,30.9%
Cc1cc(C)c(Br)c(C)c1,1.55%,0.45%,-2%,-20.2%,-4.95%,-12.7%
Nc1nc(N)nc(SCCO)n1,-25.1%,1.55%,-14.1%,-44.8%,-4.75%,-8.45%
CCOC1CS(=O)(=O)CC(OCC)O1 (configuration not stated),3.35%,6.05%,4.9%,-30.6%,-8.35%,13.8%
COc1cc(C(=O)N2C3C4CCC(C)(OC4(C)C)C32)cc(OC)c1OC (configuration not stated),18.4%,-15.4%,2.8%,10.2%,6%,-8.9%
COc1cc(NCc2ccc3c(c2)OCO3)c([N+](=O)[O-])cc1OC,5.15%,11.3%,6.6%,-8.6%,4.3%,-15.7%
C=C(C)C(=O)Nc1ccc2nn(-c3ccccc3O)nc2c1,-24.9%,-25.4%,1.75%,8.15%,-14.2%,5.3%
COC(=O)C1(C(=O)OC)OC(c2ccc(OC)cc2)[C@H]2C(=O)N(C)C(=O)[C@H]21 (some centres not stated),2.75%,-6%,3.1%,-8.7%,10.2%,15.3%
Oc1ccccc1-c1n[nH]c(=S)n1/N=C/c1ccc(-c2ccc(Br)cc2)o1,-30.5%,-19.2%,-29.2%,-4.35%,-20.1%,-42.9%
NC(N)=N/N=C(/c1nc2ccc([N+](=O)[O-])cc2[nH]c1=O)C(O)c1ccco1 (configuration not stated),10.1%,-25%,0.25%,5.95%,-15.3%,1.7%
Cc1cc(Cl)ccc1NC(=O)/C(=N\NC(C)(C)C)C(C#N)c1nc(-c2ccc([N+](=O)[O-])cc2)cs1 (configuration not stated),23.8%,8.95%,3.85%,25.7%,4.25%,-10.8%
C/C(=N\N=C(/C)c1ccc(N)cc1)c1ccc(N)cc1,15.9%,5%,1.9%,-3.3%,13.9%,9%
O=C1CSC(c2cccs2)N1c1nncs1 (configuration not stated),27.4%,-14.8%,19.3%,14.6%,11.6%,21.6%
COc1ccc(/C=C2\N=C(c3ccc(N)cc3)OC2=O)cc1OC,10.1%,-0.05%,13.2%,20.1%,10.3%,19.9%
COC(=O)CCCc1ccc2c(c1)CC1(C2)Cc2cc3c(cc2C1)CCCC3,-14.5%,-20.4%,-11.2%,-15.5%,-11.9%,-3.85%
O[C@H]1[C@H]2[C@H](O)C[C@H](CCOCc3ccccc3)CN2C[C@H]1O,-8.15%,7.8%,-3.45%,20%,16%,-22.9%
COc1ccc(NC(C)=O)c(O)c1C,-0.6%,2.15%,-17%,-25.4%,-3.7%,-12.7%
O=c1[nH]c2cc([N+](=O)[O-])ccc2nc1/C=C(\O)c1cccc([N+](=O)[O-])c1,12.3%,-1.35%,5.25%,-5.15%,-3.1%,28.6%

Structure (SMILES),growth inhibition [1],growth inhibition [2],growth inhibition [3],growth inhibition [4],growth inhibition [5],growth inhibition [6]
CCOC(=O)C(C#N)C1CCCC(C)CC1 (configuration not stated),13%,6.5%,3.5%,2.65%,34.1%,7.55%
N/C(=N\OC(=O)Nc1ccc(CSc2ccc(Cl)cc2)o1)c1ccccn1,2.9%,-22.8%,-14.1%,10.8%,-16.9%,-31.6%
COc1ccccc1C1CC(c2ccccc2)=Nc2ccccc2S1 (configuration not stated),-3.95%,-45.2%,1.25%,5.95%,-30.8%,-1.05%
CC(C)(C)CC(C)(C)c1ccc(OCCOc2ccc(C(=O)NCCNC(=O)c3ccc4ccccc4c3O)cc2N)cc1,-13%,-5.25%,3.85%,26.4%,-7.1%,-16.6%
Cc1ccc(NC(=O)C(=O)C(C2C(C)CC(=O)C2CC(=O)O)[N+](=O)[O-])cc1 (configuration not stated),23.6%,11.7%,12.2%,17.7%,13.7%,30.6%
CON,-16.2%,-5.35%,2.4%,-13.1%,0.3%,-12.2%
Cc1ccc([N+](=O)[O-])cc1NC(=O)NCCCl,-11.1%,4.55%,5.5%,-1%,-11.1%,-9.05%
CCNC(=O)NCCN1CCOCC1,-3.55%,-8%,-3.1%,-75%,7.05%,-2%
COc1ccc(C2CC(=O)N(c3ncccc3C)C(=O)C2)cc1,-1%,6.9%,-1.05%,-21.1%,-18.8%,3.65%
CCOC(=O)CNc1ccccc1[N+](=O)[O-],-2.05%,5.8%,-5.4%,12.3%,13.1%,-3.75%
CCOC(=O)NC(Nc1ccc(C(=O)OCC)cc1)(C(F)(F)F)C(F)(F)F,0.25%,3.25%,-15.2%,-16%,-13.2%,0.55%
CCOC(=O)c1sc(SC)nc1NC(=O)c1ccc(OC)cc1,24.6%,21.7%,-31.6%,17.2%,2.1%,19.1%
CC(SCCNC(N)=O)C(N)=O (configuration not stated),-16.1%,-7.8%,-6.6%,-28.4%,7.25%,-14.4%
NS(=O)(=O)c1ccc(N2C(=O)C3C(C2=O)C2(Cl)C(Cl)=C(Cl)C3(Cl)C2(Cl)Cl)cc1 (configuration not stated),-6.4%,-6.95%,3.25%,15.1%,-4.7%,20.6%
CCC(C)CNCCO (configuration not stated),24.6%,-7.1%,5.7%,0.35%,-6.25%,11.3%
CC(C)=CCC1=C(O)[C@@](O)(CC=C(C)C)C(=O)C(C(=O)CC(C)C)=C1O,28.2%,7.95%,31.7%,26.4%,35.2%,29.6%
CCCCCCCCCCCCCCCC(=O)NCC(=O)NC1C(CO)OC(Nc2ncnc3nc[nH]c23)C(O)C1O (configuration not stated),61.8%,19%,82.7% (active),14.7%,76.2% (active),-11.7%
COC(=O)C1(CC(=O)c2cccc3ccccc23)NC(=S)NC(=O)C1C#N (configuration not stated),0.55%,15.7%,-17.4%,-13.3%,-0.7%,-9.35%
